{"source": "PubChem BioAssay AID1508602", "about": "(The Scripps Research Institute Molecular Screening Center, 2020)", "note": "Several values for one entry are separate records, joined by “and”; a condition that tells them apart may be missing. Equal values may be shown once. Hit rate of the full screen: of about 650,000 compounds, about 6,800 (1%) were called active. This excerpt belongs to a sample that is enriched for actives. Unmarked numbers belong to inactive results. No stated cut-off is given here; in the data, active means activation above about 4.9%; inactive means the rest.", "data": [{"target": "G-protein coupled receptor 151 (Homo sapiens) (UniProt Q8TDV0)", "sequence (Q8TDV0 whole entry, looked up)": "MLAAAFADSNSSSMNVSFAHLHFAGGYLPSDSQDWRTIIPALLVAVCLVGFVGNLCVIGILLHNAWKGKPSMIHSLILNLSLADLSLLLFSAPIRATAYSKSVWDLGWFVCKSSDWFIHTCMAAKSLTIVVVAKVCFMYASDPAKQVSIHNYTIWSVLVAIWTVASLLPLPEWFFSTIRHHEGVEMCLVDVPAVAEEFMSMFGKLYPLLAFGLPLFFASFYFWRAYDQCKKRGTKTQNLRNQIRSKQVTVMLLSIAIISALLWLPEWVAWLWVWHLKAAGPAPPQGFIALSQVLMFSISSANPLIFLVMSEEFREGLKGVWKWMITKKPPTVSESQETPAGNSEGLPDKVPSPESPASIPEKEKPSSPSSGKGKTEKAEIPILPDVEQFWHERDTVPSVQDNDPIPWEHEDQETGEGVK", "assay": "activates the human receptor GPR151, primary screen, cell-based, PathHunter beta-arrestin, luminescence (AID 1508602);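 further: 0% = median of compound wells and 100% = cells with positive control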", "conditions": "PathHunter beta-arrestin GPR151 cells, at 11.2 µM, active compounds read high", "values": [{"smiles": "CN1CCN(c2ccc(-c3nc4ccc(C(=O)NCc5nc6ccccc6[nH]5)cc4s3)cc2)CC1", "activation": "7.98% (active)"}, {"smiles": "CS(=O)(=O)N(CC(=O)Nc1ccc(F)cc1F)c1cccc([N+](=O)[O-])c1", "activation": "-0.142%"}, {"smiles": "COc1ccc(NS(=O)(=O)c2ccc(Cl)cc2)cc1", "activation": "2.48%"}, {"smiles": "CCCCOC(=O)C1=C(C)NC2=C(C(=O)CCC2)C1c1ccccc1[N+](=O)[O-]", "note": "(stereo unspecified)", "activation": "1.59% and 0.946%"}, {"smiles": "COCc1c(C(=O)N/N=C/c2cccc(F)c2)nnn1-c1nonc1N", "activation": "-0.56%"}, {"smiles": "Cc1ccc(C(=O)NCC(=O)OCC(=O)Nc2cccc(Cl)c2)s1", "activation": "0.82%"}, {"smiles": "O=C(CN1C(=O)c2ccc([N+](=O)[O-])cc2C1=O)NC(c1ccccc1)c1ccccc1", "activation": "0.498%"}, {"smiles": "COC(=O)c1ccc2c(=O)nc3c(-c4ccccc4)n[nH]n3c2c1", "activation": "-1.93%"}, {"smiles": "CC(NS(=O)(=O)c1ccc([N+](=O)[O-])cc1)C(=O)N/N=C/c1ccc(O)cc1", "note": "(stereo unspecified)", "activation": "0.173%"}, {"smiles": "Cc1ccc(C2=NC(c3cc(Br)ccc3F)NC(c3cc(Cl)ccc3O)C2)cc1", "note": "(stereo unspecified)", "activation": "10.7% (active)"}, {"smiles": "CCOC(=O)C1=CN(c2ccc(OCC)cc2)C=C(C(=O)OCC)C1c1ccc(OC)cc1", "activation": "0.997%"}, {"smiles": "COc1ccc2c(c1)C=C(CN1CCN(CC3CCCCC3)C(CCO)C1)CO2", "note": "(stereo unspecified)", "activation": "5.13% (active)"}, {"smiles": "O=C(Nc1cccc(N2CCC(NCc3ccon3)CC2)c1)c1cccnc1", "activation": "5.91% (active)"}, {"smiles": "O=C(/C=C/c1ccccc1)c1ccc(O[C@@H]2O[C@H](CO)[C@@H](O)[C@H](O)[C@H]2O)cc1O", "activation": "0.684%"}, {"smiles": "Cc1cc(OCC(=O)NNC(=O)COc2ccc(Br)cc2Br)cc(C)c1Cl", "activation": "0.12%"}, {"smiles": "O=S(=O)(c1ccc2c(c1)CCCC2)N1CCOC(c2ccccc2)C1", "note": "(stereo unspecified)", "activation": "-1.43%"}, {"smiles": "Cc1cccc(CN[C@H]2C[C@H]3C(=O)N[C@@H](CC(C)C)C(=O)N3C2)c1", "activation": "1.59%"}, {"smiles": "COCCOC(=O)C1=C(N)OC2=C(C(=O)CC(C)(C)C2)C1c1ccc(F)c(F)c1", "note": "(stereo unspecified)", "activation": "0.277%"}, {"smiles": "O=C(c1ccccc1)N1CCN(c2nc3ccccc3o2)CC1", "activation": "0.594%"}, {"smiles": "COc1cc(C(=O)NCCC(=O)NCC2COc3ccccc3O2)cc(OC)c1OC", "note": "(stereo unspecified)", "activation": "-0.141%"}, {"smiles": "CCOc1ccc(NC(=O)CN2CCN(CC(N)=O)CC2)cc1", "activation": "0.536%"}, {"smiles": "COC(CNC(=O)CC(NS(=O)(=O)c1ccc(C)cc1)c1ccco1)OC", "note": "(stereo unspecified)", "activation": "-0.827%"}, {"smiles": "COc1ccccc1NC(=O)CSc1nnc(-c2ccc(O)cc2)o1", "activation": "-0.782%"}, {"smiles": "O=C(Nc1ccc(S(=O)(=O)Nc2ncccn2)cc1)c1cncc(Br)c1", "activation": "-0.902%"}, {"smiles": "CSc1ncc(C(=O)NCCc2c[nH]c3ccccc23)c(C)n1", "activation": "4.98% (active)"}, {"smiles": "Cc1ccc(OCC(=O)Nc2ccc(C)c(Cl)c2)cc1C", "activation": "1.59%"}, {"smiles": "Cc1ccc2c(c1)N(C(=O)Cn1cc(-c3ccccc3)c(N(C)C)n1)CCO2", "activation": "-0.0851%"}, {"smiles": "O=C(CSc1nnnn1-c1ccc2c(c1)OCCO2)NNC(=O)c1ccco1", "activation": "2.23%"}, {"smiles": "CC12c3ccccc3C(c3ccccc31)C1C(=O)N(c3cccc(C(=O)O)c3)C(=O)C12", "note": "(stereo unspecified)", "activation": "-0.158%"}, {"smiles": "COc1ccc(CON2C(=O)c3ccccc3C2=O)cc1Cl", "activation": "-1.06%"}, {"smiles": "O=C(Cc1ccccc1)N/N=C/c1ccc([N+](=O)[O-])cc1", "activation": "-0.27%"}, {"smiles": "O=C(/C=C/c1ccccc1)c1ccccc1O", "activation": "5.61% (active)"}, {"smiles": "c1ccc2sc(-c3cnc4ccc(NC5CCOCC5)nn34)cc2c1", "activation": "5.94% (active)"}, {"smiles": "Cc1ccc(C2(C)NC(=O)N(CC(=O)c3ccc(Br)s3)C2=O)cc1", "note": "(stereo unspecified)", "activation": "1.11%"}, {"smiles": "COc1ccc(/C(O)=C2/C(=O)C(=O)N(CCCC(=O)O)C2c2ccc(O)cc2)cc1", "note": "(stereo unspecified)", "activation": "0.777%"}, {"smiles": "Nc1cccc(-c2ncc(C(=O)NC3CC3)s2)c1", "activation": "-0.0842%"}, {"smiles": "Cc1ccc(-c2noc(CNC(=O)c3cccc4ccccc34)n2)cc1", "activation": "1.49%"}, {"smiles": "COc1ccc(S(=O)(=O)n2nc(-c3cc(OC)cc(OC)c3)cc2N)cc1", "activation": "-1.02%"}, {"smiles": "COc1ccc(C=O)cc1OCc1ccc(F)cc1", "activation": "4.92% (active)"}, {"smiles": "COc1ccc(N2CCN(C(=O)c3ccc(Cn4c(=S)[nH]c5ccc(Br)cc5c4=O)cc3)CC2)cc1", "activation": "-0.211%"}, {"smiles": "COc1ccccc1NC(=O)c1c(NCc2cccs2)sc2c1CCCC2", "activation": "1.25%"}, {"smiles": "CCOC(=O)/C(C#N)=C\\c1c(C)cc(C)c(COC)c1C", "activation": "4.44%"}, {"smiles": "COc1ccc(C(=O)COC(=O)c2ccc3ccccc3n2)c(OC)c1", "activation": "-0.989%"}, {"smiles": "CCN(CC)C(=O)C1CCCN(c2ncc(C)c(NCc3cccc(C(F)(F)F)c3)n2)C1", "note": "(stereo unspecified)", "activation": "5.92% (active)"}, {"smiles": "CCOCCCNC(=O)NC1CCN(c2nc3ccccc3s2)CC1", "activation": "5.41% (active)"}, {"smiles": "CCN(CC)CCOC(=O)c1ccc(OC)cc1OCCN(CC)CC", "activation": "1.9%"}, {"smiles": "COC(=O)c1c(NC(=O)c2ccc(Cl)c(Cl)c2)sc2c1CCCC2", "activation": "0.167%"}, {"smiles": "OCc1ccccc1CNc1ccc(F)cc1", "activation": "10.3% (active)"}, {"smiles": "COC(=O)C1(C)NC(c2ccccc2OC)C2C(=O)N(c3ccccc3)C(=O)C21", "note": "(stereo unspecified)", "activation": "5.08% (active)"}, {"smiles": "OC(COc1ccccc1F)CN1CCOCC1", "note": "(stereo unspecified)", "activation": "0.198%"}, {"smiles": "C1CCC(Nc2nc3nonc3nc2NC2CCCCC2)CC1", "activation": "-0.129%"}, {"smiles": "CCOC1=C/C(=C/c2c(N)n3nc(N4CCCC4)sc3nc2=O)C=CC1=O", "activation": "-1.93%"}, {"smiles": "O=C1CCN(Cc2cc(F)cc(F)c2)CCN1Cc1ccc(Cl)s1", "activation": "-0.0282%"}, {"smiles": "C=CCc1cc(C)ccc1OCCCn1ccnc1", "activation": "2.6%"}, {"smiles": "CCCC(=O)Nc1ccc(S(=O)(=O)N(Cc2ccsc2)C2CC2)cc1", "activation": "0.722%"}, {"smiles": "COc1ccccc1N1CCN(C(=O)c2cc(-c3ccc(Cl)c(Cl)c3)nc3ccccc23)CC1", "activation": "-0.435%"}, {"smiles": "O=C(Nc1ccccc1)c1ccc2nc(Br)sc2c1", "activation": "-4.09%"}, {"smiles": "CCOc1ccc(-c2cc(C(=O)NCCCN3CCN(C)CC3)c3ccccc3n2)cc1", "activation": "2.73%"}, {"smiles": "CCN(CC)C1CCN(C(=O)c2cc(COc3ccc4ncccc4c3)on2)C1", "note": "(stereo unspecified)", "activation": "5.71% (active)"}, {"smiles": "CCc1cc2c(=O)c(-c3ccc4c(c3)OCO4)c(C)oc2cc1OC1OC(CO)C(O)C(O)C1O", "note": "(stereo unspecified)", "activation": "0.749%"}, {"smiles": "CC/C=C\\C/C=C\\C/C=C\\C/C=C\\C/C=C\\C[C@H]1O[C@H]1CCC(=O)OC", "activation": "0.982%"}]}]}
